Assay results from PubChem BioAssay (Tox21).
Records with an inconclusive call do not appear. The source made the active and inactive calls. Unless noted, calls come from the whole dose curve; as a rule, active = well fitted curve in the direction sought with a large enough effect in the repeat runs; inconclusive = weak or mixed curves; inactive = no such curve, though single readings can be large; an effect the other way counts as inactive or inconclusive.

How the values were obtained:
[1] = A CellTox Green Cytotoxicity Assay to monitor cytotoxicity in HEK293 cells - 32 hour (AID 1224881); note: nearly all actives have a fitted effect of over 40% in size
Summary of the method: (§1)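 Homogeneous no-lysis format: HEK293 cell suspension mixed with CellTox Green reagent, seeded, incubated 5 h at 37 C/5% CO2, then dosed by pintool with compound in DMSO.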

[2] = A CellTox Green Cytotoxicity Assay to monitor cytotoxicity in HepG2 cells - 0 hour (AID 1224882); note: nearly all actives have a fitted effect of over 35% in size
Summary of the method: (§2)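 Fluorescent DNA-binding dye, 600 HepG2 cells/well, 5 h preincubation then compound in DMSO; same plates read at 0–40 h, 37 C.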

[3] = A CellTox Green Cytotoxicity Assay to monitor cytotoxicity in HEK293 cells - 8 hour (AID 1224884); note: nearly all actives have a fitted effect of over 35% in size
Summary of the method: as §1

[4] = qHTS RealTime-Glo MT Cell Viability Assay in HepG2 cells - 16 hour (AID 1224885); note: nearly all actives have a fitted effect of over 50% in size
Summary of the method: (§3)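 HepG2 cells were seeded at 600 cells/well together with NanoLuc luciferase and a cell-permeant prosubstrate, preincubated 5 h at 37 C/5% CO2, then pin-dosed with compounds in DMSO. Nonlytic luminescence from viable cells was read at each time point.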

[5] = qHTS RealTime-Glo MT Cell Viability Assay in HEK293 cells - 24 hour (AID 1224886); note: top concentration of the series differs between compounds; nearly all actives have a fitted effect of over 50% in size
Summary of the method: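 HEK293 cells were seeded at 600 cells/well together with NanoLuc luciferase and cell-permeant prosubstrate, preincubated 5 h at 37 C/5% CO2, then given compound in DMSO by pintool. Luminescence from viable-cell prosubstrate reduction was read repeatedly over 40 h.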

[6] = qHTS RealTime-Glo MT Cell Viability Assay in HEK293 cells - 8 hour (AID 1224887); note: top concentration of the series differs between compounds; nearly all actives have a fitted effect of over 50% in size
Summary of the method: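 Measured as luminescence from the same continuously cultured HEK293 wells at successive time points (0, 8, 16, 24, 32, 40 h) after compound addition. Reagent present from seeding; dosing at 5 h; incubation 37 C.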

[7] = A CellTox Green Cytotoxicity Assay to monitor cytotoxicity in HEK293 cells - 16 hour (AID 1224888); note: nearly all actives have a fitted effect of over 35% in size
Summary of the method: as §1

[8] = qHTS RealTime-Glo MT Cell Viability Assay in HepG2 cells - 0 hour (AID 1224889); note: nearly all actives have a fitted effect of over 50% in size
Summary of the method: as §3

[9] = A CellTox Green Cytotoxicity Assay to monitor cytotoxicity in HepG2 cells - 8 hour (AID 1224890); note: nearly all actives have a fitted effect of over 45% in size
Summary of the method: as §2

[10] = qHTS assay to identify small molecule antagonists of the estrogen receptor alpha (ER-alpha) signaling pathway using the BG1 cell line in the presence of 0.1 nM 17-beta-estradiol - cell viability counter screen (AID 1259241); note: nearly all actives have a fitted effect of over 40% in size
Summary of the method: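 Following 5 days in phenol red-free medium with charcoal-stripped serum, VM7Luc4E2 cells received test compounds alongside 0.1 nM 17beta-estradiol (final) at 37C for 22 hr. Live cells were then quantified via protease-substrate fluorescence.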

[11] = qHTS assay to identify small molecule antagonists of the androgen receptor (AR) signaling pathway using the MDA cell line in the presence of 0.5 nM R1881 - cell viability counter screen (AID 1259242); note: nearly all actives have a fitted effect of over 45% in size
Summary of the method: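 Human breast carcinoma MDA-kb2 cells, cultured without CO2, receive compounds alongside 0.5 nM (final) R1881 agonist. After 16 hr at 37C, viability is taken as live-cell protease signal.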

[12] = biological target: Androgen receptor (Homo sapiens) (UniProt P10275); assay: qHTS assay to identify small molecule antagonists of the androgen receptor (AR) signaling pathway using the MDA cell line in the presence of 0.5 nM R1881 (AID 1259243); note: nearly all actives have a fitted effect of over 50% in size
Summary of the method: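 Cells: MDA-kb2 (MMTV-luc). Stimulus: 0.5 nM R1881. Time: 16 hr, 37C, no CO2. Detection: ONE-Glo luminescence after 30 min at RT.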

[13] = biological target: Estrogen receptor (Homo sapiens) (UniProt P03372); assay: qHTS assay to identify small molecule antagonists of the estrogen receptor alpha (ER-alpha) signaling pathway using the BG1 cell line in the presence of 0.1 nM 17-beta-estradiol (AID 1259244); note: nearly all actives have a fitted effect of over 50% in size
Summary of the method: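 Seeding of stripped-serum-adapted VM7Luc4E2 cells, 24 h attachment, compound transfer, then 0.1 nM final 17beta-estradiol; after 22 h incubation, ONE-Glo reagent and luminescence reading.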

[14] = qHTS assay to identify small molecule HDAC inhibitors (AID 1259364);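 note: wild-type HCT-116 cells with endogenous class I/II HDAC activity; top concentration of the series differs between compounds; nearly all actives have a fitted effect of over 45% in size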
Summary of the method: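 After a 2 hr compound incubation (37C, 5% CO2), HCT-116 cells seeded at 1,500/well the day before received HDAC-Glo reagent; signal read as luminescence after 30 min at room temperature.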

[15] = qHTS assay to identify small molecule HDAC inhibitors - cell viability counter screen (AID 1259365)
Summary of the method: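 HCT-116 wild-type, overnight attachment; 2hr drug exposure, 37C; CellTiter-Glo luminescent ATP readout after 30min RT.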

[16] = qHTS assay to identify small molecule agonists of the sonic hedgehog signaling (Shh) pathway - cell viability counter screen (AID 1259366); note: nearly all actives have a fitted effect of over 50% in size
Summary of the method: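 Compounds in DMSO were pin-transferred onto 3T3 Gli1-Luc cells that had settled 4hr; plates then stood 24hr at 37C and 5% CO2. One hour before the end, CellTiter-Fluor was added and fluorescence recorded.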

[17] = qHTS assay to identify small molecule antagonists of the sonic hedgehog signaling (Shh) pathway - cell viability counter screen (AID 1259367); note: nearly all actives have a fitted effect of over 55% in size
Summary of the method: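 Viability was read by CellTiter-Fluor fluorescence in the same wells, reagent added 23 hr into compound treatment and incubated 1 hr at 37C. The 3T3 Gli1-Luc reporter cells (2,000/well) received conditioned medium after compound and ran 24 hr.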

[18] = qHTS assay to identify small molecule agonists of the sonic hedgehog signaling (Shh) pathway (AID 1259368; calls by dose curve;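 note: NIH/3T3-derived 3T3Gli1-Luc cells carrying a stable Gli1-driven firefly luciferase reporter; series mostly up to about 92 µM; nearly all actives have a fitted effect of over 15% in size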)
Summary of the method: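 Stable NIH/3T3 Gli1-Luc reporter clone; 24 hr cpd exposure after a 4 hr settling period; luminescence endpoint.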

[19] = qHTS assay to identify small molecule phospholipidosis (PLD) inducers (AID 1259344; active = well fitted curve in the direction sought with a large enough effect; an effect the other way counts as inactive or inconclusive)
Summary of the method: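 Phospholipid accumulation was scored by imaging: fixed, Hoechst-counterstained HepG2 cells stained with LipidTOX Red after 24 h compound exposure at 37 C. Read-outs were pit count and pit intensity per well or per cell, with amiodarone and DMSO controls.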

[20] = A CellTox Green Cytotoxicity Assay to monitor cytotoxicity in HepG2 cells - 32 hour (AID 1224883); note: nearly all actives have a fitted effect of over 50% in size
Summary of the method: as §2

Measured: Potency

Estrogen receptor (Homo sapiens), sequence (P03372 whole entry, looked up): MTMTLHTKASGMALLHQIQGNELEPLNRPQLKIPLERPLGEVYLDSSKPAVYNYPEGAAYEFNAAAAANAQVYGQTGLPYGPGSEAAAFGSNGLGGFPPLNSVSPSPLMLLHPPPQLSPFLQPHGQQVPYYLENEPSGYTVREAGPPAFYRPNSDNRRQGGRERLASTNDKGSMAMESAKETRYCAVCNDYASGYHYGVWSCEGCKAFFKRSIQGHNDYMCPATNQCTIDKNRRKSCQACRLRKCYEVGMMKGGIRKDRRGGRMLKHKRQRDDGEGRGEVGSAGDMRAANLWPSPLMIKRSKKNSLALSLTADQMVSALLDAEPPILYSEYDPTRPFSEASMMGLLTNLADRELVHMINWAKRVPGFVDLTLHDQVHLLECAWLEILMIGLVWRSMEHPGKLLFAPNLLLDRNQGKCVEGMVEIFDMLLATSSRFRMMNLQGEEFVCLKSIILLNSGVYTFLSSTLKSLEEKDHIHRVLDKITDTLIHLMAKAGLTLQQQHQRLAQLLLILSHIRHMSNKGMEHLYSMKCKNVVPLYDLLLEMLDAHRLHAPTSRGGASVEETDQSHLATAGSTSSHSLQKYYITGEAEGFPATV
Androgen receptor (Homo sapiens), sequence (P10275 whole entry, looked up): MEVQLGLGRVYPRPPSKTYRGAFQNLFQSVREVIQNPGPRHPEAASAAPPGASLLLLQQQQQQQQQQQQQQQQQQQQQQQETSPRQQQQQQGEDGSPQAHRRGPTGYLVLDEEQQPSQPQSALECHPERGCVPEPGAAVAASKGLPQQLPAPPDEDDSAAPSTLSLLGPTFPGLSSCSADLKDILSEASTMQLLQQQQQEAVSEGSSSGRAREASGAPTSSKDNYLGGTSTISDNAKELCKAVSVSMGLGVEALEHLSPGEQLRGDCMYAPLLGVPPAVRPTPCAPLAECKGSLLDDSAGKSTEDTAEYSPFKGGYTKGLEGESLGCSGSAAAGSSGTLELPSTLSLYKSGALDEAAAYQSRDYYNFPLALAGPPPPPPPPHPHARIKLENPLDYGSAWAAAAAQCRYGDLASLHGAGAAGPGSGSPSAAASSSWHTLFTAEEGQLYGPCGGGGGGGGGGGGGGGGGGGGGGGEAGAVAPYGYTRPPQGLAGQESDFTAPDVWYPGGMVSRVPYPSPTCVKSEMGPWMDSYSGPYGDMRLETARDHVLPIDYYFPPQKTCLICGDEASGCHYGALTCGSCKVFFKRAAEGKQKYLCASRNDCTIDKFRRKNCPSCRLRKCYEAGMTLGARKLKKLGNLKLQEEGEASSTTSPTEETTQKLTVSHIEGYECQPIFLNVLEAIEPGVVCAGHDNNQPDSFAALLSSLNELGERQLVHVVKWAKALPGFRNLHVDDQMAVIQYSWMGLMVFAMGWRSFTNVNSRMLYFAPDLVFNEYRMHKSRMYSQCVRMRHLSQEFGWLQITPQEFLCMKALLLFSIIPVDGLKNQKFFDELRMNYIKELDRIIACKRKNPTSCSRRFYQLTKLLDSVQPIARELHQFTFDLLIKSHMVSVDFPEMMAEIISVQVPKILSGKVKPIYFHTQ

CC1=NN(c2cccc(S(=O)(=O)O)c2)C(=O)C1
not listed: [19] | [20]
inactive: all other assays above

Cc1c(N)c(=O)n(-c2ccccc2)n1C
not listed: [12] | [13] | [20]
inactive: all other assays above

NCCCC[C@H](N[C@@H](CCc1ccccc1)C(=O)O)C(=O)N1CCC[C@H]1C(=O)O
not listed: [4] | [12] | [13] | [15] | [19]
inactive: all other assays above

C=CC(=O)OCCCl
not listed: [4] | [8] | [12] | [19]
inactive: all other assays above

C[N+](C)(CCOc1ccccc1)Cc1cccs1
not listed: [13] | [19] | [20]
inactive: all other assays above

CCN(CC#N)c1cccc(C)c1
not listed: [12] | [15] | [19] | [20]
inactive: all other assays above

Nc1ccncc1N
not listed: [4] | [8] | [12] | [13] | [19]
inactive: all other assays above

COC(=O)C1=C(C)NC(C)=C(C(=O)OC(C)C)C1c1cccc2nonc12 (stereo not drawn)
not listed: [4] | [5] | [6] | [8] | [12] | [13] | [16] | [17]
inactive: all other assays above

C[C@H]1C[C@H]2[C@@H]3CCC4=CC(=O)C=C[C@]4(C)[C@H]3C(=O)C[C@]2(C)[C@@]1(O)C(=O)CO
not listed: [4] | [5] | [8] | [12] | [19]
inactive: all other assays above

CCC(C(=O)NC(=O)NC(C)=O)c1ccccc1 (stereo not drawn)
not listed: [12] | [19] | [20]
inactive: all other assays above

CCCCCCCCCC[N+](C)(C)[O-]
not listed: [19] | [20]
inactive: all other assays above

O=CN(CCO)CCO
not listed: [4] | [12] | [13] | [15] | [19]
inactive: all other assays above

Cc1ccnc(NS(=O)(=O)c2ccc(N)cc2)n1
not listed: [4] | [8] | [12] | [15] | [19]
inactive: all other assays above

CC1OC1C1CCC2(C)OC2C1 (stereo not drawn)
not listed: [12] | [19] | [20]
inactive: all other assays above
